Key:
Experiment in all cases: DAPPL (digital affinity profiling via proximity ligation, sequencing); 10 mM Tris-HCl pH 7.5, 50 mM NaCl, 1 mM DTT, 4% glycerol, room temperature, 30 min; GST-TFs on glutathione beads, 16-mer random dsDNA library, 0.1% formaldehyde crosslink after washing; high values mean tight binding
ELK3 = target: T1, ELK3 (Homo sapiens, UniProt P41970 1-407); details: protein: recombinant; tags: N-terminal GST; dsDNA, one strand shown
T1 sequence: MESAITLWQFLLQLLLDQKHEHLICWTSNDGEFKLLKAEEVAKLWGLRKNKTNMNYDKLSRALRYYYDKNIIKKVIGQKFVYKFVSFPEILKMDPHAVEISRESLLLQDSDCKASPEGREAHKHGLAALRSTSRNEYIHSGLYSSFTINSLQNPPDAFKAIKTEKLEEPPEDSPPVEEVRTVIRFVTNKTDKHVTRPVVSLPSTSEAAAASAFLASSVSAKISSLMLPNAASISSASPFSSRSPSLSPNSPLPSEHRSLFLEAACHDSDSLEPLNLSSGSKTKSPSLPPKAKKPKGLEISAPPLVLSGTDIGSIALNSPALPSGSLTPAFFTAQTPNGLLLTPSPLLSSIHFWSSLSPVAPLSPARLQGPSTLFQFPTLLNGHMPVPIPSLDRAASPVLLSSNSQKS
How it was run: (§1)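 Binding signal is each hexamer's read frequency for a factor divided by its frequency in the tag-only sample. The factors were GST-fused human transcription factors from yeast, captured on glutathione beads, DNA-barcoded and pooled with that sample. Pools were incubated with 200 nmole of a random double-stranded 16-mer DNA library in Tris/NaCl/DTT/glycerol buffer at room temperature for 30 min, then washed, crosslinked with 0.1% formaldehyde, proximity-ligated with BsaI/T4 ligase (1 h, 37 °C), PCR-amplified and sequenced on an Illumina NextSeq500.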

HSF1 = HSF1 (Homo sapiens, UniProt Q00613 1-529); details: protein: recombinant; tags: N-terminal GST; chain copies: 3; dsDNA, one strand shown
How it was run: as §1

SPIC = target: T2, SPIC (Homo sapiens, UniProt Q8N5J4 1-248); details: protein: recombinant; tags: N-terminal GST; dsDNA, one strand shown
T2 sequence: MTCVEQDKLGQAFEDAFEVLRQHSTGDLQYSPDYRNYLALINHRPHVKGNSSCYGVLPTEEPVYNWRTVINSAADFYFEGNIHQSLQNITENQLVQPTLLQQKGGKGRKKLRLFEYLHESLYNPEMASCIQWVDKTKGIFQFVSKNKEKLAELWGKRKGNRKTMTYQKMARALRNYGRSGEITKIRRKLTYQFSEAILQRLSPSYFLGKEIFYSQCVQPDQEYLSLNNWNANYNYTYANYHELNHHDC
How it was run: as §1

ELF3 = target: T3, ELF3 (Homo sapiens, UniProt P78545 1-371); details: protein: recombinant; tags: N-terminal GST; dsDNA, one strand shown
T3 sequence: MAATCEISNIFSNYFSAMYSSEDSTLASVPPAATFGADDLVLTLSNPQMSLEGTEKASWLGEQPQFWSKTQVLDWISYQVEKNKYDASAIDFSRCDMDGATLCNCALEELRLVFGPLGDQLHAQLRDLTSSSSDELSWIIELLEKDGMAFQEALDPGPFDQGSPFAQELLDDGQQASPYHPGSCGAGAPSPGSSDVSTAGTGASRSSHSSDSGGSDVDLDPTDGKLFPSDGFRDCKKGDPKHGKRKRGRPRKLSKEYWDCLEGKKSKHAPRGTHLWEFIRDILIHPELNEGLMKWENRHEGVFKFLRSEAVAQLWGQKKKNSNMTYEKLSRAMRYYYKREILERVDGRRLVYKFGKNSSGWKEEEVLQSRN
How it was run: as §1

ELK4 = target: T4, ELK4 (Homo sapiens, UniProt P28324-2 1-405); details: protein: recombinant; tags: N-terminal GST; dsDNA, one strand shown
T4 sequence: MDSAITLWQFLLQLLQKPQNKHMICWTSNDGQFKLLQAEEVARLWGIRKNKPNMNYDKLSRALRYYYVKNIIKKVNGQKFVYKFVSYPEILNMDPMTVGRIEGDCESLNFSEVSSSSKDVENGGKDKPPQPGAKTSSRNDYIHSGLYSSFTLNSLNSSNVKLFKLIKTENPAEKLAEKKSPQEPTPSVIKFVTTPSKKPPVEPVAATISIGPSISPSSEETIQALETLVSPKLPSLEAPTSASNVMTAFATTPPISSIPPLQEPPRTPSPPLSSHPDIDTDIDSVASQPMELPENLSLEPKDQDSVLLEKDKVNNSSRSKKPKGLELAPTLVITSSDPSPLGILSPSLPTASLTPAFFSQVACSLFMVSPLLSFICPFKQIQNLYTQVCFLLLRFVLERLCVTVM
How it was run: as §1

ETV2 = target: T5, ETV2 (Homo sapiens, UniProt O00321 1-342); details: protein: recombinant; tags: N-terminal GST; dsDNA, one strand shown
T5 sequence: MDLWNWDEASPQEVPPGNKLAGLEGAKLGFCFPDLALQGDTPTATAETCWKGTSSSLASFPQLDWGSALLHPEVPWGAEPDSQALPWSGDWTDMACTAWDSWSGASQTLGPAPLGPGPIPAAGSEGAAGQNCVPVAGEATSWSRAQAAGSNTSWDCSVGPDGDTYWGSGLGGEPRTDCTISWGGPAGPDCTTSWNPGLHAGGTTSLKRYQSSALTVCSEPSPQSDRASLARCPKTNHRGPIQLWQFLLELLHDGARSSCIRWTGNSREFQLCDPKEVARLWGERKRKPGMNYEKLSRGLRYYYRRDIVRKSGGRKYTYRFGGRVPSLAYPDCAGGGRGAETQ
How it was run: as §1

ETV7 = target: T6, ETV7 (Homo sapiens, UniProt Q9Y603 1-341); details: protein: recombinant; tags: N-terminal GST; dsDNA, one strand shown
T6 sequence: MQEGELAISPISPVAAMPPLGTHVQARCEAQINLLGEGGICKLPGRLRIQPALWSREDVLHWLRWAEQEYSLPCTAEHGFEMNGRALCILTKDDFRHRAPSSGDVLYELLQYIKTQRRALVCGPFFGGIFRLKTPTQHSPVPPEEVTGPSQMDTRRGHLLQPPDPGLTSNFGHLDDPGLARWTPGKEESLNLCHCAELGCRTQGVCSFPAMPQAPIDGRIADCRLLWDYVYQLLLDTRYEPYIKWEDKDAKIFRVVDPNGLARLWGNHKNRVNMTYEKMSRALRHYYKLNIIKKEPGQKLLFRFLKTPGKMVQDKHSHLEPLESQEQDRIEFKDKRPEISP
How it was run: as §1

EHF = target: T7, EHF (Homo sapiens, UniProt Q9NZC4 1-300); details: protein: recombinant; tags: N-terminal GST; dsDNA, one strand shown
T7 sequence: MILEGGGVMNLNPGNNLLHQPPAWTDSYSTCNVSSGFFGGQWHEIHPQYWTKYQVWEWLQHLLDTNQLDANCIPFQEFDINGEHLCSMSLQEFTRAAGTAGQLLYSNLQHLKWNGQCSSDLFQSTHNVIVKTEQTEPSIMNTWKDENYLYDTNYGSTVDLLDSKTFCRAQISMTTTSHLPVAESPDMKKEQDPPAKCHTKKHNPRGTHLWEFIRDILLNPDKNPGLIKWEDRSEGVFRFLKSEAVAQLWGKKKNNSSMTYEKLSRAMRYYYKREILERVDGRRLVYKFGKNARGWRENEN
How it was run: as §1

ELK1 = target: T8, ELK1 (Homo sapiens, UniProt P19419 1-428); details: protein: recombinant; tags: N-terminal GST; dsDNA, one strand shown
T8 sequence: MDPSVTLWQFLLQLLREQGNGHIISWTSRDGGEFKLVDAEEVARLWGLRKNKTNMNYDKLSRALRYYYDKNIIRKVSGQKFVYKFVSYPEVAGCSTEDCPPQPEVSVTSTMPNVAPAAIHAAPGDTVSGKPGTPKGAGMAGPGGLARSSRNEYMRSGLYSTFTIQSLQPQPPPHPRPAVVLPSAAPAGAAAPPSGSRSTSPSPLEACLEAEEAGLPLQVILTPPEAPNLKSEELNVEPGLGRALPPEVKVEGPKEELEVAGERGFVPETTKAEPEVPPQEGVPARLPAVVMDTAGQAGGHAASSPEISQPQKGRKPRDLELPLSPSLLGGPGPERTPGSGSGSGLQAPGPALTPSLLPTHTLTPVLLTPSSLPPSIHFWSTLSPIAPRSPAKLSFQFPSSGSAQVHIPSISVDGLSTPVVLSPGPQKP
How it was run: as §1

GABPA = target: T9, GABPA (Homo sapiens, UniProt Q06546 1-454); details: protein: recombinant; tags: N-terminal GST; dsDNA, one strand shown
T9 sequence: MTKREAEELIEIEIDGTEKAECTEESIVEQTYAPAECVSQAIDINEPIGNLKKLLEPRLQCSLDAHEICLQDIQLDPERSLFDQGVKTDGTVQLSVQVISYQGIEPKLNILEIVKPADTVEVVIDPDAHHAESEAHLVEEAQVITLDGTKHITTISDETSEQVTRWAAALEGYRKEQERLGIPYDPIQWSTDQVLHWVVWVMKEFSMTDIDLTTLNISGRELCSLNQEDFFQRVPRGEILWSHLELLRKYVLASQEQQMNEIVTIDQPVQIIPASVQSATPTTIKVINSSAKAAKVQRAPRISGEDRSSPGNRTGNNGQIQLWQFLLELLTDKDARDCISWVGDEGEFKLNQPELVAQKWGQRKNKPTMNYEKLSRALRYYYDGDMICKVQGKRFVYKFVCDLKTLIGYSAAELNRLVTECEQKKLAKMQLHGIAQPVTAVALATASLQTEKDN
How it was run: as §1

FEV = target: T10, FEV (Homo sapiens, UniProt Q99581 1-238); details: protein: recombinant; tags: N-terminal GST; dsDNA, one strand shown
T10 sequence: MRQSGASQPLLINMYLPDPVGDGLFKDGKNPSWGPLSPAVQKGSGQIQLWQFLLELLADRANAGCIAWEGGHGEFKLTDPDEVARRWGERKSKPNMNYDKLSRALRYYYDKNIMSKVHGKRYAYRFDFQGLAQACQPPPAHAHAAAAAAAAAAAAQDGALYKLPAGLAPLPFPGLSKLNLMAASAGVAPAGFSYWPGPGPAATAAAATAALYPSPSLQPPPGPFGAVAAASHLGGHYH
How it was run: as §1

CRX = CRX (Homo sapiens, UniProt O43186 1-299); details: protein: recombinant; tags: N-terminal GST; dsDNA, one strand shown
How it was run: as §1

ETV1 = ETV1 (Homo sapiens, UniProt P50549 1-477); details: protein: recombinant; tags: N-terminal GST; dsDNA, one strand shown
How it was run: as §1

ETV3L = target: T11, ETV3L (Homo sapiens, UniProt Q6ZN32 1-361); details: protein: recombinant; tags: N-terminal GST; dsDNA, one strand shown
T11 sequence: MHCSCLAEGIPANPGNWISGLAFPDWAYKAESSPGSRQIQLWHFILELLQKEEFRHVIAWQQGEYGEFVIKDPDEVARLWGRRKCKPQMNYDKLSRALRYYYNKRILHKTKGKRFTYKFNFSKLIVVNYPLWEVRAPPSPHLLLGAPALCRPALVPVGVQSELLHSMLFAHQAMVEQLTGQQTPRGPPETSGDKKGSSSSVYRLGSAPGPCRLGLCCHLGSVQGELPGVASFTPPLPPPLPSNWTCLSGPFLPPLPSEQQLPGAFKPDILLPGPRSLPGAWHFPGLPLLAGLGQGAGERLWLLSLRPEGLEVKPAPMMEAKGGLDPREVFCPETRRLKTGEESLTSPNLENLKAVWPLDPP
How it was run: as §1

SPDEF = target: T12, SPDEF (Homo sapiens, UniProt O95238 1-335); details: protein: recombinant; tags: N-terminal GST; dsDNA, one strand shown
T12 sequence: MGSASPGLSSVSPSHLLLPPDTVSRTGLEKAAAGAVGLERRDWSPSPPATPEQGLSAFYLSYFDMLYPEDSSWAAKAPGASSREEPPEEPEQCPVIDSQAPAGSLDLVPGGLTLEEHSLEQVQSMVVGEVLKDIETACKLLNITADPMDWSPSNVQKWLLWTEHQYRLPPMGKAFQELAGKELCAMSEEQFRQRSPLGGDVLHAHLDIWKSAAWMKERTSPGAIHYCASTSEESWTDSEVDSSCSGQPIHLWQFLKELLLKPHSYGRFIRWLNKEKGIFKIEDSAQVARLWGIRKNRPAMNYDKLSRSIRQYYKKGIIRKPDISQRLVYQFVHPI
How it was run: as §1

Sequence of HSF1 (Q00613 whole entry): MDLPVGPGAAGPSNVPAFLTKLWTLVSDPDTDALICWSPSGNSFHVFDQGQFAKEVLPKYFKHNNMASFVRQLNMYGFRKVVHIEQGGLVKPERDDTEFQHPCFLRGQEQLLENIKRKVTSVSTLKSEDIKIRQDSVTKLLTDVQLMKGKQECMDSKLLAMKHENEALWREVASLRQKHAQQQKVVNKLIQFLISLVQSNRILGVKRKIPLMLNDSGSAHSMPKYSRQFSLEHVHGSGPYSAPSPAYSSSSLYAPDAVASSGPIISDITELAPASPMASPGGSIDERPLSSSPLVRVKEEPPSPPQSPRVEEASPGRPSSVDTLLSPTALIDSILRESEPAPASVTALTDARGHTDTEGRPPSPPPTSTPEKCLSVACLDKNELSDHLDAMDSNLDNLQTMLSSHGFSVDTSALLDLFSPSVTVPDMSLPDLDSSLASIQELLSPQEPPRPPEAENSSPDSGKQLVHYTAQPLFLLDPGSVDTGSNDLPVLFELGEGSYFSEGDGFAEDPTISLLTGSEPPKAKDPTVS
Sequence of CRX (O43186 whole entry): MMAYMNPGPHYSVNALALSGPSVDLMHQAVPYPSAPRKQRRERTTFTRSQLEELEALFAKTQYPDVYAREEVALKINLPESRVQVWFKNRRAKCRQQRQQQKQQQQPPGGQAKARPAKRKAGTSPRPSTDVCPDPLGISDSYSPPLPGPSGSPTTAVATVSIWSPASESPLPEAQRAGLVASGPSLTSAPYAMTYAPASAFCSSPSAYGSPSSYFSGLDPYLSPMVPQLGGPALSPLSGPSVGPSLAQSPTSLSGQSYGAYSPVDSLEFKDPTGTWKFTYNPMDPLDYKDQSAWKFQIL
Sequence of ETV1 (P50549 whole entry): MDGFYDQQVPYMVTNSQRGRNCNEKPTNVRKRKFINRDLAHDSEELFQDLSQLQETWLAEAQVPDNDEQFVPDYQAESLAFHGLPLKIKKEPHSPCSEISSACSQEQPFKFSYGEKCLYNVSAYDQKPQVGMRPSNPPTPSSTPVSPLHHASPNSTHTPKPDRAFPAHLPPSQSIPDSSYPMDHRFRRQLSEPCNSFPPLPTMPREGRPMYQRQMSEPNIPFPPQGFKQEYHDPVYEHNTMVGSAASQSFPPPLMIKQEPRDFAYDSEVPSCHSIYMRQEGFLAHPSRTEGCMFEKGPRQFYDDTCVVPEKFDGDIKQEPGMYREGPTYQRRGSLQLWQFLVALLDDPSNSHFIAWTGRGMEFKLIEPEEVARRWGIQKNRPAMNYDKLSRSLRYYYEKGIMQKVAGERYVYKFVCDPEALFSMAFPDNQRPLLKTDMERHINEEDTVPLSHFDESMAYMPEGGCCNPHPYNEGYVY

**Q.** CCAGCA was tested. Which binding signal (ELK3) did it give?
**A.** The binding signal was 1 fold enrichment (6-mer frequency, TF over GST control).

**Q.** And the binding signal (HSF1)?
**A.** The binding signal was 1.21 fold enrichment (6-mer frequency, TF over GST control).

**Q.** What about the binding signal (SPIC) of the same sequence?
**A.** The binding signal was 1.1 fold enrichment (6-mer frequency, TF over GST control).

**Q.** What about the binding signal (ELF3) of the same sequence?
**A.** The binding signal was 1.06 fold enrichment (6-mer frequency, TF over GST control).

**Q.** Which results are given for CGAAGT?
**A.** binding signal (HSF1): 1.08 fold enrichment (6-mer frequency, TF over GST control); binding signal (ELK4): 1 fold enrichment (6-mer frequency, TF over GST control); binding signal (ETV2): 1.03 fold enrichment (6-mer frequency, TF over GST control); binding signal (ETV7): 1.06 fold enrichment (6-mer frequency, TF over GST control)

**Q.** CTAGGA was tested. Which binding signal (EHF) did it give?
**A.** The binding signal was 1.01 fold enrichment (6-mer frequency, TF over GST control).

**Q.** What about the binding signal (HSF1) of the same sequence?
**A.** Its binding signal is 1.08 fold enrichment (6-mer frequency, TF over GST control).

**Q.** And the binding signal (SPIC)?
**A.** Its binding signal is 1.01 fold enrichment (6-mer frequency, TF over GST control).

**Q.** What does the source list for TAGACA?
**A.** binding signal (ELK1): 1.07 fold enrichment (6-mer frequency, TF over GST control); binding signal (GABPA): 1.01 fold enrichment (6-mer frequency, TF over GST control); binding signal (ELK3): 1.02 fold enrichment (6-mer frequency, TF over GST control); binding signal (FEV): 1.02 fold enrichment (6-mer frequency, TF over GST control); binding signal (HSF1): 1.11 fold enrichment (6-mer frequency, TF over GST control); binding signal (ELK4): 1.11 fold enrichment (6-mer frequency, TF over GST control); binding signal (ETV2): 1.01 fold enrichment (6-mer frequency, TF over GST control); binding signal (ELF3): 1.01 fold enrichment (6-mer frequency, TF over GST control); binding signal (CRX): 1.03 fold enrichment (6-mer frequency, TF over GST control); binding signal (ETV1): 1.01 fold enrichment (6-mer frequency, TF over GST control); binding signal (ETV3L): 1.01 fold enrichment (6-mer frequency, TF over GST control); binding signal (SPDEF): 1.03 fold enrichment (6-mer frequency, TF over GST control); binding signal (ETV7): 1.07 fold enrichment (6-mer frequency, TF over GST control)
